Assay results published in PubChem BioAssay AID1159580 (chemical genetic matrix, 2015).
Values joined by “and” are separate entries in the source; they are usually repeats but may differ in a detail not shown here. Equal entries are not always repeated. The campaign covered roughly 5,500 compounds. About 2,000 (36%) were called active. About 18% were inconclusive and are not listed. Rule as the data show it: active = normalized growth mostly below about 0.91 (no sharp cut-off); inconclusive = no clear call, values can overlap the other calls; inactive = mostly above about 0.92. Some of the results follow. A structure can be active in one record and inactive in another.

Experiment: chemical genetic growth profiling, strain panel (AID 1159580);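 also: tested at 20 µM; growth read once vehicle control cultures reached saturation at 30 °C; 1 = growth at the plate median or of vehicle wells; lower values mean less growth of the strain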
Settings: growth OD

Measured: normalized growth

Cc1cc2c(C(C)C)c(O)c(O)c(C=O)c2c(O)c1-c1c(C)cc2c(C(C)C)c(O)c(O)c(C=O)c2c1O
inactive: S. cerevisiae deletion strains, locus YJR066W, strain TOR1, stronger effect = lower value 0.993 | S. cerevisiae deletion strains, locus YJR075W, strain HOC1, stronger effect = lower value 0.907 | S. cerevisiae deletion strains, locus YKL068W, stronger effect = lower value 1.04 | S. cerevisiae deletion strains, locus YKR091W, strain srl3, stronger effect = lower value 0.935 and 0.943 | S. cerevisiae deletion strains, locus YLR102C, strain apc9, stronger effect = lower value 0.992 and 1.01 | S. cerevisiae deletion strains, locus YLR113W, strain HOG1, stronger effect = lower value 0.952 | S. cerevisiae deletion strains, locus YMR078C, strain ctf18, stronger effect = lower value 0.974 and 0.987 | S. cerevisiae deletion strains, locus YNL183C, strain NPR1, stronger effect = lower value 0.984 | S. cerevisiae deletion strains, locus YNL250W, strain rad50, stronger effect = lower value 0.961 and 0.957 | S. cerevisiae deletion strains, locus YNL271C, strain bni1, stronger effect = lower value 0.969 and 0.96 | S. cerevisiae deletion strains, locus YNL298W, strain CLA4, stronger effect = lower value 0.959 and 0.985 | S. cerevisiae deletion strains, locus YOL012C, strain htz1 0.315 and 0.44 | S. cerevisiae deletion strains, locus YOR136W, strain idh2, stronger effect = lower value 0.969 and 0.986 | S. cerevisiae deletion strains, locus YOR231W, strain MKK1, stronger effect = lower value 1.01 | S. cerevisiae deletion strains, locus YOR316C, strain cot1, stronger effect = lower value 0.967 and 1 | S. cerevisiae deletion strains, locus YPL256C, strain CLN2, stronger effect = lower value 0.973 | S. cerevisiae deletion strains, locus YPR119W, strain clb2, stronger effect = lower value 0.983 and 1.02 | S. cerevisiae deletion strains, locus YPR141C, strain kar3, stronger effect = lower value 0.984 and 0.991 | S. cerevisiae deletion strains, locus YPR163C, strain tif3, stronger effect = lower value 0.932 and 1.02
0.928 (active) and 0.994 (inactive): S. cerevisiae deletion strains, locus YML124C, strain tub3, stronger effect = lower value
0.872 (active) and 0.991 (inactive): S. cerevisiae deletion strains, locus YOL147C, strain pex11, stronger effect = lower value
0.912 (active) and 0.957 (inactive): S. cerevisiae deletion strains, locus YPL241C, strain CIN2, stronger effect = lower value
0.86 (active) and 0.906 (inactive): S. cerevisiae deletion strains, strain wtn01, stronger effect = lower value
0.486 (active) and 0.903 (inactive): S. cerevisiae deletion strains, locus YLR418C, strain cdc73, stronger effect = lower value
0.207 (active) and 0.653 (inactive): S. cerevisiae deletion strains, locus YLR262C, strain YPT6, stronger effect = lower value
0.824 (active) and 0.908 (inactive): S. cerevisiae deletion strains, locus YMR125W, strain sto1, stronger effect = lower value
0.855 (active) and 0.958 (inactive): S. cerevisiae deletion strains, locus YML032C, strain rad52, stronger effect = lower value
0.892 (inactive) and 0.886 (active): S. cerevisiae deletion strains, locus YNL248C, strain rpa49, stronger effect = lower value
0.878 (active) and 0.941 (inactive): S. cerevisiae deletion strains, locus YMR129W, stronger effect = lower value
0.664 (active) and 0.912 (inactive): S. cerevisiae deletion strains, locus YOR184W, strain ser1, stronger effect = lower value
0.56 (active) and 0.883 (inactive): S. cerevisiae deletion strains, locus YNL128W, strain TEP1, stronger effect = lower value
0.842 (active) and 0.958 (inactive): S. cerevisiae deletion strains, locus YPR167C, strain met16, stronger effect = lower value
0.798 (active) and 0.905 (inactive): S. cerevisiae deletion strains, locus YPL106C, strain sse1, stronger effect = lower value
0.804 (active) and 0.984 (inactive): S. cerevisiae deletion strains, locus YNL307C, strain MCK1, stronger effect = lower value
0.202 (active) and 0.679 (inactive): S. cerevisiae deletion strains, locus YLR039C, strain RIC1, stronger effect = lower value
0.354 (active) and 0.699 (inactive): S. cerevisiae deletion strains, locus YMR307W, strain GAS1, stronger effect = lower value
0.846 (active) and 0.936 (inactive): S. cerevisiae deletion strains, locus YPL240C, strain hsp82, stronger effect = lower value
0.679 (active) and 0.959 (inactive): S. cerevisiae deletion strains, locus YNR052C, strain pop2, stronger effect = lower value
0.859 (active) and 0.978 (inactive): S. cerevisiae deletion strains, locus YOR144C, strain elg1, stronger effect = lower value
active: S. cerevisiae deletion strains, locus YKL009W, strain mrt4, stronger effect = lower value 1.52 [resistant] | S. cerevisiae deletion strains, locus YKL085W, strain MDH1 (second series), stronger effect = lower value 1.08 [resistant] and 1.1 [resistant] | S. cerevisiae deletion strains, locus YKL085W, strain MDH1, stronger effect = lower value 1.08 [resistant] and 1.1 [resistant] | S. cerevisiae deletion strains, locus YKL160W, strain elf1, stronger effect = lower value 0.832 and 0.809 | S. cerevisiae deletion strains, locus YKL190W, strain CNB1, stronger effect = lower value 0.663 and 0.868 | S. cerevisiae deletion strains, locus YKR001C, strain vps1, stronger effect = lower value 0.486 and 0.887 | S. cerevisiae deletion strains, locus YLL001W, strain dnm1, stronger effect = lower value 0.724 and 0.801 | S. cerevisiae deletion strains, locus YLL026W, stronger effect = lower value 0.904 and 0.838 | S. cerevisiae deletion strains, locus YLR027C, strain aat2, stronger effect = lower value 0.78 and 0.81 | S. cerevisiae deletion strains, locus YLR058C, strain SHM2, stronger effect = lower value 0.685 and 0.764 | S. cerevisiae deletion strains, locus YLR221C, strain rsa3, stronger effect = lower value 0.751 and 0.818 | S. cerevisiae deletion strains, locus YLR258W, strain gsy2, stronger effect = lower value 0.855 and 0.839 | S. cerevisiae deletion strains, locus YLR262C, strain YPT6 (second series), stronger effect = lower value 0.216 and 0.179 | S. cerevisiae deletion strains, locus YLR268W, strain sec22, stronger effect = lower value 0.599 and 0.847 | S. cerevisiae deletion strains, locus YLR320W, strain mms22, stronger effect = lower value 0.684 and 0.651 | S. cerevisiae deletion strains, locus YLR330W, strain CHS5, stronger effect = lower value 0.675 and 0.883 | S. cerevisiae deletion strains, locus YLR342W, strain FKS1, stronger effect = lower value 0.675 and 0.786 | S. cerevisiae deletion strains, locus YLR357W, strain rsc2, stronger effect = lower value 0.649 and 0.719 | S. cerevisiae deletion strains, locus YLR370C, strain arc18, stronger effect = lower value 0.687 and 0.765 | S. cerevisiae deletion strains, locus YLR384C, strain iki3, stronger effect = lower value 0.809 and 0.889 | S. cerevisiae deletion strains, locus YML016C, strain PPZ1, stronger effect = lower value 0.73 and 0.831 | S. cerevisiae deletion strains, locus YML120C, strain ndi1, stronger effect = lower value 0.721 and 0.719 | S. cerevisiae deletion strains, locus YMR058W, strain fet3, stronger effect = lower value 0.101 and 0.125 | S. cerevisiae deletion strains, locus YMR205C, strain PFK2, stronger effect = lower value 0.63 and 0.655 | S. cerevisiae deletion strains, locus YMR223W, strain ubp8, stronger effect = lower value 0.796 and 0.898 | S. cerevisiae deletion strains, locus YMR231W, strain pep5, stronger effect = lower value 0.434 and 0.295 | S. cerevisiae deletion strains, locus YNL067W, strain RPL9B, stronger effect = lower value 0.773 and 0.808 | S. cerevisiae deletion strains, locus YNL071W, strain lat1, stronger effect = lower value 0.86 and 0.835 | S. cerevisiae deletion strains, locus YNL153C, strain GIM3, stronger effect = lower value 0.742 and 0.767 | S. cerevisiae deletion strains, locus YNL209W, strain ssb2, stronger effect = lower value 0.527 and 0.542 | S. cerevisiae deletion strains, locus YNL233W, strain BNI4, stronger effect = lower value 0.796 and 0.835 | S. cerevisiae deletion strains, locus YNL322C, strain KRE1 (second series), stronger effect = lower value 0.875 and 0.9 | S. cerevisiae deletion strains, locus YNL322C, strain KRE1, stronger effect = lower value 0.832 | S. cerevisiae deletion strains, locus YNR049C, strain mso1, stronger effect = lower value 0.854 and 0.889 | S. cerevisiae deletion strains, locus YOL006C, strain TOP1, stronger effect = lower value 0.436 | S. cerevisiae deletion strains, locus YOR001W, strain rrp6, stronger effect = lower value 0.764 and 0.819 | S. cerevisiae deletion strains, locus YOR061W, strain CKA2, stronger effect = lower value 0.653 and 0.79 | S. cerevisiae deletion strains, locus YOR069W, strain VPS5, stronger effect = lower value 0.799 and 0.9 | S. cerevisiae deletion strains, locus YOR070C, strain gyp1, stronger effect = lower value 0.893 and 0.784 | S. cerevisiae deletion strains, locus YOR080W, strain dia2, stronger effect = lower value 0.755 and 0.812 | S. cerevisiae deletion strains, locus YOR083W, strain WHI5, stronger effect = lower value 0.806 and 0.808 | S. cerevisiae deletion strains, locus YOR106W, strain vam3, stronger effect = lower value 0.537 and 0.567 | S. cerevisiae deletion strains, locus YOR265W, strain rbl2, stronger effect = lower value 0.808 and 0.842 | S. cerevisiae deletion strains, locus YOR270C, strain vph1, stronger effect = lower value 0.231 and 0.311 | S. cerevisiae deletion strains, locus YOR290C, strain snf2, stronger effect = lower value 0.525 and 0.627 | S. cerevisiae deletion strains, locus YPL051W, strain arl3, stronger effect = lower value 0.51 and 0.436 | S. cerevisiae deletion strains, locus YPL078C, strain atp4, stronger effect = lower value 0.715 and 0.778 | S. cerevisiae strains, strain wild type, stronger effect = lower value 0.809
0.92 (active) and 0.959 (inactive): S. cerevisiae deletion strains, locus YLL041C, strain sdh2, stronger effect = lower value
0.708 (active) and 0.956 (inactive): S. cerevisiae deletion strains, locus YLR371W, strain rom2, stronger effect = lower value
0.888 (active) and 0.949 (inactive): S. cerevisiae deletion strains, locus YKR026C, strain gcn3, stronger effect = lower value
0.545 (active) and 0.811 (inactive): S. cerevisiae deletion strains, locus YLR342W, strain FKS1 (second series), stronger effect = lower value
